Results: PubChem BioAssay
Values without a mark were called inactive.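 Rule for the calls: active = RAM network inhibition above 8.4% in each of two replicates, 3 SD over the compound average; inconclusive = above 8.4% inhibition in only one replicate; inactive = 8.4% inhibition or less in each replicate.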

Assay: RAM signaling pathway blockade in yeast – S. cerevisiae, Pdr1DBD-CYC8 efflux-inhibited sensitized strain, primary screen (AID 1298);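 note: 0% = DMSO untreated cells without growth and 100% = 10 µM 1-NA-PP1 full growth; higher means more yeast growth rescued from 5-FOA killing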
Settings: S. cerevisiae cbk1-as DSE1-URA3 strain, 5-FOA growth OD615, 2 d; at 50 µM; hits give high values

First: CCOC(=O)c1cc(-c2ccc(C)o2)nn1CCC#N
Second: CCOC(=O)c1ccc(N2C(=O)CC(C3CCCO3)C2=O)cc1 (stereo not given)
The RAM network inhibition of the first is higher: 3.69% for the first, 2.15% for the second.

Going from `Cc1cc(C)cc(N(CC(=O)NCc2ccco2)S(=O)(=O)c2c(C)noc2C)c1` to `COc1ccc(N(CC(=O)NCc2ccccc2OC)S(=O)(=O)c2c(C)nn(C)c2C)cc1`, the RAM network inhibition falls from 5.53% to 2.29%.

Going from `COc1ccc(OCCSc2ncnc3nc[nH]c23)cc1` to `COc1ccc(OC)c(S(=O)(=O)Nc2ccc(OCC(=O)O)cc2)c1`, the RAM network inhibition falls from 4.46% to 2.71%.

First: Cc1sc2ncnc(Sc3nnc4sc5ccccc5n34)c2c1C
Second: Cc1csc(NC(=O)CSc2nnc(Cn3c(=O)sc4ccccc43)n2-c2ccccc2)n1
The RAM network inhibition of the first is lower: 5.95% for the first, 6.99% for the second.

Compared with `CC(=O)Nc1nc2n(n1)C(c1ccccc1)C=C(c1ccccc1)N2` (stereo not given), `CC(=O)Nc1ccc(-c2cc(NC(C)=O)n(-c3ccccc3)n2)cc1` is higher in RAM network inhibition: 1.19% for the first, 3.1% for the second.

First: O=C(c1ccc(CS(=O)(=O)c2ccc(Br)cc2)o1)N1CCN(c2ncccn2)CC1
Second: CC(=O)N1CCc2cc(S(=O)(=O)Nc3ccccc3N3CCN(C)CC3)ccc21
The RAM network inhibition of the first is higher: 3.64% for the first, 0.62% for the second.

First: CC(=O)c1cccc(NC(=O)c2cc(C(C)C)on2)c1
Second: CC(=O)Nc1ccc(S(=O)(=O)Nc2cccc(C(=O)NC(C)(C)C)c2)cc1
The RAM network inhibition of the first is lower: 0.94% for the first, 6.92% for the second.

Compared with `Cc1ccccc1-c1noc(-c2cccs2)n1`, `C=CCSc1nnc2c(n1)OC(c1cccnc1)Nc1ccccc1-2` (stereo not given) is lower in RAM network inhibition: 6% for the first, 1.38% for the second.

Going from `CCOC(=O)N1CCN(CC(=O)Nc2cc(OCC)ccc2OCC)CC1` to `CC1(C)CC(=O)C(C=NCCN2CCN(C(=O)CC3CCCC3)CC2)=C(O)C1`, the RAM network inhibition falls from 7.52% to 7.49%.

Compared with `Cc1cc(C)cc(OCC(=O)Nc2cccc(-c3nc4ncccc4o3)c2)c1`, `COc1ccc(C2C(C(=O)Nc3cc(C)on3)c3ccccc3C(=O)N2C)cc1OC` (stereo not given) is lower in RAM network inhibition: 6.74% for the first, 4.64% for the second.

Compared with `Oc1ccc(-c2nc3cnccn3c2Nc2ccc3c(c2)OCCO3)cc1`, `Clc1ccc(-c2nnn(Cc3nc4ccccc4s3)n2)cc1` is lower in RAM network inhibition: 7.64% for the first, 2.46% for the second.

Going from `CC(=O)c1cccc(NC(=O)C2CCN(S(=O)(=O)c3ccc(F)cc3)CC2)c1` to `COc1ccc(N2C(=O)CCC(C(=O)N3CCC(C(N)=O)CC3)C2c2ccc(F)cc2)cc1` (stereo not given), the RAM network inhibition falls from 5.67% to 3.66%.

Compared with `CCc1nnc(NC(=O)CSc2nnc(Cc3cccn3C)n2C)s1`, `O=C(CSc1nnc(COc2ccccc2)o1)Nc1nccs1` is higher in RAM network inhibition: 1.19% for the first, 3.24% for the second.

Going from `CCNc1cc2oc(=O)c(CN3CCOCC3)c(C)c2cc1C` to `O=C(c1cc(C2CC2)on1)N1CCOCC1`, the RAM network inhibition rises from 0.2% to 2.93%.

Going from `COc1ccc(N=C(N(C)C)P(=O)(N(C)C)N(C)C)cc1` to `COC(=O)c1ccc2c(c1)N(C)CCS2`, the RAM network inhibition falls from 6.63% to -0.26%.

Going from `COC(=O)c1ccccc1NC(=O)Nc1nnc(N2CCCCC2C)s1` (stereo not given) to `COc1ccccc1CCNC(=O)c1cnn2c(C(F)F)cc(C)nc12`, the RAM network inhibition rises from 1.05% to 4.32%.

Compared with `CC(C)(C)OC(=O)N1CCC(C(N)=O)CC1`, `COC(=O)c1c(N2C(=O)CCC2=O)sc2c1CCCC2` is lower in RAM network inhibition: 0.06% for the first, -1.57% for the second.

Compared with `CN(C)/C=N/c1c(C#N)cnn1-c1ccccc1`, `CN(Cc1ccccc1)c1nnc(N)s1` is lower in RAM network inhibition: 4.32% for the first, 2.5% for the second.

Compared with `CC(C)C(=O)Nc1ccc2c(c1)C(=O)N(CCC(=O)O)C2=O`, `CC(=O)Nc1ccc(S(=O)(=O)NCCc2cc3c(C)ccc(C)c3[nH]c2=O)cc1` is higher in RAM network inhibition: -0.51% for the first, 1.05% for the second.

Compared with `O=C(c1cncc(Br)c1)N1CCN(c2ccc(N3CCOCC3)nn2)CC1`, `CC1(C)Cc2ccccc2-c2nc(NCCCO)n(-c3ccccc3)c(=O)c21` is higher in RAM network inhibition: 4.09% for the first, 5.29% for the second.
